# Compound activity: PubChem BioAssay, National Center for Advancing Translational Sciences (NCATS)
# Compounds with a hit are over-represented: about 19% of the library has one in this group of screens.
# VP16 counter – inhibits Gal4-VP16 luciferase reporter, ROR gamma counter-screen | AID 2546 | 310,000 compounds, 3.5% hits | Drosophila S2 Gal4-VP16 UAS-luciferase, luminescence, 20 h | Potency, µM (doses to about 53.6 µM), without a hit: at the highest dose activity, negative = inhibition, actives largely listed as inhibitors;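 note: Gal4-VP16 expression switched on by copper sulfate through the metallothionein promoter; nearly all actives have a fitted effect of over 50% in size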
# RORgamma inh – inhibitors of mouse ROR gamma transcriptional activity. P51450. Drosophila S2 Gal4-RORgamma UAS-luciferase reporter, 20 h. Potency, µM (titrated, usually from 53.6 µM), without a hit: top-dose activity change, negative = inhibition, usual class: inhibitors. 310,000 compounds, 5.4% hits. AID 2551; note: nearly all actives have a fitted effect of over 60% in size
#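 Drosophila S2 cells stably expressing Gal4-DBD/mouse RORγ fusion under metallothionein promoter plus UAS-luciferase; compound 1 h, then 700 uM CuSO4 induction for 20 h at ambient temperature; inhibition read as reduced luminescence.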
# TDP1 cell noCPT – qHTS for Inhibitors of human tyrosyl-DNA phosphodiesterase 1 (TDP1): qHTS in cells in absence of CPT | AID 686978, 2013 | DT40 Tdp1-/- hTDP1 cells, no CPT, ATP luminescence, 48 h | 420,000 compounds, 15% hits | Potency, µM (top dose mostly 46.2 µM), inactives show at the highest dose activity change, negative = growth inhibition, usual class: inhibitors; note: nearly all actives have a fitted effect of over 55% in size
#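 Compound effects on proliferation are scored in DT40 Tdp1-/-;hTDP1 cells in the absence of CPT. ATP levels (CellTiter-Glo luminescence) are recorded after a ≥48 hr, 37 °C incubation.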
# DT40 TDP1 CPT – growth inhibition of DT40 Tdp1-/-;hTDP1 cells with camptothecin (screen for TDP1 inhibitors); chicken DT40 Tdp1-/-;hTDP1 cells + 20 nM CPT, ATP luminescence, 48 h; Potency, µM (doses to about 46.2 µM), without a hit: at the highest dose activity change, negative = growth inhibition, actives largely listed as inhibitors; 420,000 compounds, 12% hits; AID 686979; note: nearly all actives have a fitted effect of over 55% in size
#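 Chicken DT40 Tdp1-/- cells complemented with human TDP1, 400 cells/well, exposed to compounds plus 20 nM camptothecin for at least 48 h at 37 C; viability read as ATP content by CellTiter-Glo luminescence.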
# TDP1 block – inhibitors of human tyrosyl-DNA phosphodiesterase TDP1; AID 485290; recombinant TDP1, AlphaScreen DNA substrate cleavage; 350,000 compounds, 0.28% hits; Potency, µM (doses to about 130 µM), for inactives: at the top dose activity change, negative = inhibition, hits mostly inhibitors; Q9NUW8; note: nearly all actives have a fitted effect of over 40% in size
# Target sequence (Q9NUW8 whole entry, looked up): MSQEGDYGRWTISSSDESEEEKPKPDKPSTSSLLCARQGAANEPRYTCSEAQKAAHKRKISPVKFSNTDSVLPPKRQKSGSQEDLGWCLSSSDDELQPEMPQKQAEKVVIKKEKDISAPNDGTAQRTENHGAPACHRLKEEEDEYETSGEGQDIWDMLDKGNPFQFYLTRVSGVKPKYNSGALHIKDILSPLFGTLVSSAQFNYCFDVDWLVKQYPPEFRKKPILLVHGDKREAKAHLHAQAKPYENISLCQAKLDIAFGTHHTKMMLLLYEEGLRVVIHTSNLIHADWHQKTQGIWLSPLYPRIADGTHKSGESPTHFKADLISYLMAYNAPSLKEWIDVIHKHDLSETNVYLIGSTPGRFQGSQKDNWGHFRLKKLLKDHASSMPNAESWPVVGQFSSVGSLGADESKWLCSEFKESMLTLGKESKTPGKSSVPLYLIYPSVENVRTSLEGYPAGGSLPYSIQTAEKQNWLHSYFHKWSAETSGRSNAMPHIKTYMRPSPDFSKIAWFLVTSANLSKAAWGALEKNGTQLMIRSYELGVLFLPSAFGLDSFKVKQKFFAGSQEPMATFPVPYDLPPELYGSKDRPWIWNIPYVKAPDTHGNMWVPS
#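 AlphaScreen read-out: signal falls as enzyme removes the 3' tyrosine-FITC from a 5'-biotinylated DNA oligo (15 nM, 5 min, RT). Enzyme was E. coli-made recombinant Tdp1 at 1 nM, exposed to compound for 15 min beforehand; beads 10 ug/ml, 10 min.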
# * marks the source's active call; other numbers are inactive results; ? = inconclusive; / = no result given; [ ] = remark or other dose. Calls come from the whole dose curve; as a rule, active = well fitted curve in the direction sought with a large enough effect; inconclusive = small, poorly fitted or top-dose-only effect, or another doubt; inactive = no such curve, though single readings can be large; an effect the other way counts as inactive or inconclusive. % is set by controls: 0 for no effect and ±100 for the full control effect; potency is the fitted concentration of half-maximal effect.
SMILES,VP16 counter,RORgamma inh,TDP1 cell noCPT,DT40 TDP1 CPT,TDP1 block
C/C=C(\C)C(=O)NCCN1C2=NC[C@@H](Cc3ccccc3)N2C[C@@H]1Cc1ccc(OC)cc1,/,/,-29.5%,-26.1%,/
CCCCCc1n[nH]c2c1CCCC2,-25.6%,10µM*,-23.7%,0.2%,/
CC(=O)C1=CCC(c2ccc(C(C)C)cc2)N(S(=O)(=O)c2ccc(C)cc2)C1 (stereo not drawn),/,/,?,-102.1%,/
O=C(/C=C/c1cccs1)Nc1ccc(N2CCOCC2)c(S(=O)(=O)Nc2ccccc2Cl)c1,-10.8%,?,23.1µM*,?,-2.7%
O=C1CC(c2ccccc2)Cc2[nH]c(=O)c(C(=O)Nc3ccc(OC(F)(F)F)cc3)cc21 (stereo not drawn),/,/,-8.5%,12.8%,-1.8%
Nc1nc(Nc2ccccc2)nc(C(F)(F)F)n1,6.2%,4.4%,2.1%,14.4%,/
CN(C)c1cc(NC(=O)CN2CCOCC2)c2ccccc2n1,-5.8%,-2.3%,-1.2%,12.3%,1.2%
COc1ccc(S(=O)(=O)N(C)CC(=O)Nc2ccccc2C(F)(F)F)cc1,2.8%,-3.5%,-10.6%,-19.8%,6.5%
O=S(=O)(c1ccccc1)c1nc(-c2ccco2)oc1NCc1ccccc1,0.5%,0.0%,-16.4%,-9.7%,10.1%
Cn1c(=O)c([N+](=O)[O-])c(-n2ccnc2)c2ccccc21,7.94µM*,?,4.11µM*,4.61µM*,-3.8%
COc1ccccc1/C=C/CN1CCCC(CCC(=O)NCc2ccc(F)c(F)c2)C1 (stereo not drawn),1.5%,-9.4%,?,?,1.2%
O=C(CNc1cc([N+](=O)[O-])ccc1NCCO)Nc1cccc(S(=O)(=O)N2CCCCC2)c1,/,/,?,?,2.9%
COc1cc(NC(=O)Nc2nnc(N3CCCCCC3)s2)cc(OC)c1,/,/,16.4µM*,23.1µM*,5.7%
O=C(NC1CCCCC1)N1CCC(n2c(=O)[nH]c3ccccc32)CC1,-9.5%,-30.2%,-20.2%,?,-2.9%
COc1ccc(Cl)cc1C(=O)Nc1cccc2ncccc12,1.5%,-8.5%,-13.8%,1.2%,/
CCOCCCNC(=O)c1c[nH]c2ccc(S(=O)(=O)Nc3cccc(Cl)c3C)cc2c1=O,/,/,-27.3%,3.7%,?
CC(C)c1ccc(/C=N/NC(=O)c2nnn(-c3nonc3N)c2CSC2=NCCS2)cc1,?,15.8µM*,20.6µM*,?,5.6%
NC(=O)NC(=O)COC(=O)c1ccc(OC(F)(F)F)cc1,8.6%,14.2%,2.7%,-3.6%,1.2%
CCOc1ccc(C(CC(=O)Nc2ccc(C(=O)OC)cc2)N2Cc3ccccc3C2=O)cc1OC (stereo not drawn),/,/,1.0%,2.2%,2.8%
CCCCC(CC)CNC(=O)Cn1c(=O)[nH]c2ccsc2c1=O (stereo not drawn),4.0%,33.3%,-3.6%,-0.3%,4.6%
O=C(NCc1ccccn1)c1nc(-c2ccc(C(F)(F)F)cc2)no1,-13.0%,10.6%,?,-17.9%,2.7%
COc1cccc(S(=O)(=O)Nc2ccc(C(=O)Nc3ccncc3)cc2)c1,1.4%,12.1%,?,13µM*,2.6%
O=C(Cn1cnc2c(nnn2-c2ccccc2)c1=O)N1CCOCC1,-14.6%,-10.8%,9.2%,1.6%,2.1%
COc1ccc(Nc2ncnc3c2cnn3-c2cccc(C)c2)cc1OC,-4.4%,-4.2%,-12.7%,?,/
CCC/C=C1\CCCOC(C(=O)NCc2ccc(C)o2)(C(F)(F)F)C1 (stereo not drawn),-3.1%,-11.8%,/,/,5.0%
SMILES,VP16 counter,RORgamma inh,TDP1 cell noCPT,DT40 TDP1 CPT,TDP1 block
Cc1cc(C(=O)NCc2ccccc2F)c2ccccc2n1,6.1%,-9.6%,9.1%,13.1%,3.7%
CC1(C)CC2(OC2c2ccccc2[N+](=O)[O-])C(=O)c2ccccc21 (stereo not drawn),/,/,18.4µM*,16.4µM*,/
O=[N+]([O-])c1cc(C(F)(F)F)cc([N+](=O)[O-])c1NN=C1CCCCC1,14.0%,13.9%,23.1µM*,?,10.5%
COc1ccccc1NC(=O)CSc1nc2c(oc3ccccc32)c(=O)n1-c1ccccc1F,/,/,9.2µM*,13µM*,2.9%
CCOc1cc(C(=O)NC(C)C2CCCO2)cc(OCC)c1OCC (stereo not drawn),9.4%,14.5%,1.9%,0.1%,0.6%
Cc1nn(-c2ccccc2)c2sc(-c3n[nH]c(=S)o3)cc12,-10.1%[0.365 µM],2.82µM*,?,?,7.9%
CCN1C(=O)[C@H]2[C@@H](c3ccc(-c4ccc5c(c4)OCO5)cc3)N3CCC[C@@]3(C(=O)OC)[C@H]2C1=O,/,/,11.6µM*,?,6.2%
COc1ccc(NC(=O)c2nn(C)cc2[N+](=O)[O-])cc1,5.5%,7.9%,-1.7%,0.6%,-1.3%
CCCn1c(SCC(=O)N(C)C2CCCCC2)n[nH]c1=O,/,/,4.8%,-8.3%,/
CCCCOc1ccc(-c2cc(C(=O)NNC(=S)NCC)c3ccccc3n2)cc1,2.51µM*,5.01µM*,20.6µM*,23.1µM*,10.7%
Cc1ccccc1-c1cccc([C@@H]2C[C@H]3[C@H](CON3C)CN2S(=O)(=O)c2ccccc2C)c1,/,/,20.6µM*,?,/
O=C(c1ccc2c(c1)N(Cc1cccc(F)c1)C(=O)c1ccccc1S2)N1CCCC1,/,/,?,20.6µM*,0.0%
COc1cccc(NC(=O)c2sc3nc(C)c(C(=O)Nc4ccc(C)cc4C)c(-c4ccc(C)o4)c3c2N)c1,/,/,6.51µM*,10.3µM*,5.0%
COc1cc(C(=O)c2cc3c(cc2C)OCO3)cc(OC)c1OC,/,/,0.0231µM*,0.0231µM*,/
COc1ccc(C(=O)NCCc2ccc(F)cc2)cc1OC,-13.0%,22.0%,-19.0%,-1.2%,-2.5%
CC1C(=O)C(C)C(c2ccc([N+](=O)[O-])cc2)NC1c1ccc([N+](=O)[O-])cc1 (stereo not drawn),4.8%,-12.8%,18.4µM*,?,4.8%
Cc1nc2cc(-c3ccccc3)nn2c(C)c1CCC(=O)N1CCN(c2ccccn2)CC1,5.7%,?,/,/,1.0%
O=C1C=C(c2ccc3ncccc3c2)C[C@@H](c2ccc3c(c2)OCO3)C1,/,/,2.59µM*,2.06µM*,5.8%
O=C(Nc1nc2n(n1)C(c1ccc(F)cc1)C=C(c1ccccc1)N2)c1ccco1 (stereo not drawn),/,/,23.1µM*,16.4µM*,11.4%
COc1cc([N+](=O)[O-])ccc1NC(=S)Nc1cc(C(=O)OC(C)C)cc(C(=O)OC(C)C)c1,-1.8%,-21.2%,?,29.1µM*,0.6%
